Experimental data as given in PubChem BioAssay (EPA / NIEHS).
Inconclusive results are not listed. Calls of active or inactive are those of the source. How the source made its calls, unless noted: active means hit-call score of the fitted dose curve at least 0.9, where 1 is the maximum; inactive means score below 0.9.

Legend:
[1] = ATG_NFI_CIS: Attagene CIS-FACTORIAL HepG2 Assay for human Nuclear Factor I (NFI) (AID 2282989); conditions: HepG2 cis-regulatory reporter, NFI response element transcription; actives raise or lower the signal
How it was run: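 Multiplexed cis-reporter system in human HepG2 cells reports native TF activity as reporter mRNA induction 24 h post-dose. Fragments labelled with 6-FAM, HpaI-digested and resolved by capillary electrophoresis; activity fitted both directions versus DMSO.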

[2] = target: Myc proto-oncogene protein (Homo sapiens) (UniProt P01106); test: ATG_Myc_CIS: Attagene CIS-FACTORIAL HepG2 Assay for human Myelocytomatosis (Myc) Proto-Oncogene Transcription Factor (AID 2282990); conditions: HepG2, Attagene cis-reporter transcription factor activity; actives raise or lower the signal
Myc proto-oncogene protein (Homo sapiens), sequence (P01106 whole entry, looked up): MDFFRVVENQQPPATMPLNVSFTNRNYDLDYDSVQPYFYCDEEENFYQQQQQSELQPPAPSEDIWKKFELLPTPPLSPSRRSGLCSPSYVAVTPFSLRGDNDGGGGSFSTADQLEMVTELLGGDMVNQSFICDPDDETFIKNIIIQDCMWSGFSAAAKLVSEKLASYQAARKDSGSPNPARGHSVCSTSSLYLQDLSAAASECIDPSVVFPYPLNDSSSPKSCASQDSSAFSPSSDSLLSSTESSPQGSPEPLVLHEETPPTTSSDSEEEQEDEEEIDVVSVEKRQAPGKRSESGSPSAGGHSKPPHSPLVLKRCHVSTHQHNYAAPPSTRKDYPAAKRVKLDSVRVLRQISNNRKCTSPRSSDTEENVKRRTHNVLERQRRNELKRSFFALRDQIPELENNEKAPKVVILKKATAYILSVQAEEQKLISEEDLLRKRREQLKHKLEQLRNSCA
How it was run: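 HepG2 cells transiently transfected with multiple cis-promoter-driven reporter transcription units, so endogenous TF activity is read. After 24 h compound exposure, reporter mRNA was quantified by RT-PCR, 6-FAM labelling, HpaI digestion and capillary electrophoresis; bidirectional fit versus DMSO.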

[3] = ATG_NF_kB_CIS: Attagene CIS-FACTORIAL HepG2 Assay for human Nuclear Factor Kappa B (NF-kB) (AID 2282991); conditions: HepG2 Attagene cis-factorial NF-kB reporter mRNA; actives raise or lower the signal
How it was run: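 Measures mRNA induction of an NF-kB-responsive cis-element reporter in HepG2 cells transfected with multiple reporter units, sampled 24 h post-dosing; quantified by fluorescence after RT-PCR and capillary electrophoresis, fitted for activation or inhibition against DMSO.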

[4] = ATG_NRF2_ARE_CIS: Attagene CIS-FACTORIAL HepG2 Assay for human Nuclear Factor Erythroid 2 Related Factor 2 (NFR2) response to Antioxidant Response Elements (ARE) (AID 2282992); conditions: HepG2 Attagene ARE/NRF2 reporter, transcription factor activity; actives raise or lower the signal;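 on AC50: reporter mRNA level measured by RT-PCR and capillary electrophoresis fluorescence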
How it was run: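 Multiplexed reporter mRNA profiling in HepG2 after a 24 h chemical exposure. Curves fitted in both directions relative to DMSO negative control.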

[5] = target: Cellular tumor antigen p53 (Homo sapiens) (UniProt P04637); test: ATG_p53_CIS: Attagene CIS-FACTORIAL HepG2 Assay for human p53 Transcription Factor (AID 2282994); conditions: HepG2 p53 cis-element reporter, Attagene mRNA; actives raise or lower the signal
Cellular tumor antigen p53 (Homo sapiens), sequence (P04637 whole entry, looked up): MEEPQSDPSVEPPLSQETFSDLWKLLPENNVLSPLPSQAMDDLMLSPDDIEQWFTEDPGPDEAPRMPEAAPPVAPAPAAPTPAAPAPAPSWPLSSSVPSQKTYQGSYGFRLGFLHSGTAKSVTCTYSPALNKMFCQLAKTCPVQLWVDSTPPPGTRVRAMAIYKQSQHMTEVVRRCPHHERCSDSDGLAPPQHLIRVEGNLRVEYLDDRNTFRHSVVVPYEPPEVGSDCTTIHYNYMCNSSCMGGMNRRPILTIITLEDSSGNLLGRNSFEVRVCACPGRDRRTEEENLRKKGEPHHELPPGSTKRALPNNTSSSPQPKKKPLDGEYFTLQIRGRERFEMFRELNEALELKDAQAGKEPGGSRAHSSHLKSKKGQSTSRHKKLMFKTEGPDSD
How it was run: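 Multiplexed reporter mRNA assay in human HepG2 liver cells; cis-regulated units report endogenous factor activity. Values come from bidirectional curve fitting against DMSO negative control after 24 h treatment.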

[6] = BSK_3C_TissueFactor: BioMAP Diversity Plus: 3C Assay for Tissue Factor Biomarker Activity (AID 2282997); conditions: BioMAP 3C HUVEC, tissue factor biomarker readout; actives raise or lower the signal
How it was run: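 Primary human umbilical vein endothelial cells in the 3C system were exposed to test chemical for 24 h, then Tissue Factor measured by ELISA. Activity was fitted bidirectionally against DMSO as negative control and baseline.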

[7] = BSK_3C_uPAR: BioMAP Diversity Plus: 3C Assay for Urokinase-type plasminogen activator receptor (uPAR) Biomarker Activity (AID 2282998); conditions: BioMAP 3C HUVEC, uPAR biomarker ELISA; actives raise or lower the signal
How it was run: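 Values derive from bidirectional curve fitting relative to DMSO, which served as baseline of activity. uPAR was measured by ELISA in human umbilical vein endothelial primary cultures 24 h after compound addition.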

[8] = BSK_3C_VCAM1: BioMAP Diversity Plus: 3C Assay for Vascular cell adhesion molecule 1 (VCAM1) Biomarker Activity (AID 2282999); conditions: BioMAP 3C HUVEC, VCAM1 ELISA, cytokine-stimulated; actives raise or lower the signal
How it was run: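 Human umbilical vein endothelial cells were dosed with compound for 24 h, after which cell-surface VCAM-1 was quantified by ELISA. Bidirectional curve fitting used DMSO as negative control and activity baseline.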

[9] = BSK_4H_Eotaxin3: BioMAP Diversity Plus: 4H Assay for Eotaxin 3 Biomarker Activity (AID 2283000); conditions: primary human endothelial cells (HUVEC); actives raise or lower the signal;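 further: CCL26 protein level quantified by ELISA in parallel with SRB cytotoxicity check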
How it was run: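 HUVEC, 24 h post-dose, ELISA for Eotaxin-3/CCL26. Gain or loss of signal fitted bidirectionally vs DMSO baseline.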

[10] = target: human Peroxisome Proliferator-activated Receptor alpha (PPARa), PPARA (gene 5465) (UniProt Q07869); test: ATG_PPARa_TRANS: Attagene TRANS-FACTORIAL HepG2 Assay for human Peroxisome Proliferator-activated Receptor alpha (PPARa) (AID 2283001; active means hit-call score of the fitted dose curve at least 0.9, where 1 is the maximum)
human Peroxisome Proliferator-activated Receptor alpha (PPARa), PPARA (gene 5465), sequence (Q07869 whole entry, looked up, the tested form may be a part): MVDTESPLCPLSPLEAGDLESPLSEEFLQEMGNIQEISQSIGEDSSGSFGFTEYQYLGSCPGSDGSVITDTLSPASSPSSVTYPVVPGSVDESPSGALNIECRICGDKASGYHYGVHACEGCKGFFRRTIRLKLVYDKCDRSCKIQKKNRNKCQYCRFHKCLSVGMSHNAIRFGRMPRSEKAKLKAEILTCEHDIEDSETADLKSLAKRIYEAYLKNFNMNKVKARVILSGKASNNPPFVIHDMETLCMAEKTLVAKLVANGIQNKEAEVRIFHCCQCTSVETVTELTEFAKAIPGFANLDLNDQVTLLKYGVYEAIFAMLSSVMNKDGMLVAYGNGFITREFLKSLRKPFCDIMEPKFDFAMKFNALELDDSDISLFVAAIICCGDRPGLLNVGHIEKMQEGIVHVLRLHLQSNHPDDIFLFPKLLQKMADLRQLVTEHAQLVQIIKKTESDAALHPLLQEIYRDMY
How it was run: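 HepG2 cells transiently transfected with multiplexed GAL4-UAS reporter units and chimeric NR-Gal4 constructs were dosed for 24 h. Reporter mRNA was measured by RT-PCR with fluorescent labelling and capillary electrophoresis; gain of signal fitted against DMSO.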

[11] = read-out: Intercellular Adhesion Molecule 1 (ICAM1), ICAM1 (gene 3383); test: BSK_3C_ICAM1: BioMAP Diversity Plus: 3C Assay for Intercellular Adhesion Molecule 1 (ICAM1) Biomarker Activity (AID 2283003); conditions: primary human endothelial cells (HUVEC); actives raise or lower the signal
How it was run: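 Primary human umbilical vein endothelial cells in the BioMAP 3C system were exposed to chemicals for 24 h, then ICAM-1 was quantified by ELISA. Activity was fitted bidirectionally against the DMSO negative control baseline.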

[12] = BSK_3C_Proliferation: Cell Proliferation Assessment in the BioMAP Diversity Plus: 3C Assay (AID 2283006); conditions: primary human endothelial cells (HUVEC)
How it was run: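 Human umbilical vein endothelial cells were grown sub-confluent and exposed to chemical for 48 h, then fixed with 10% TCA and stained with 0.1% sulforhodamine B; absorbance at 560 nm gave relative cell number, fitted bidirectionally against DMSO baseline.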

[13] = target: Peroxisome proliferator-activated receptor gamma (Homo sapiens) (UniProt P37231); test: ATG_PPARg_TRANS: Attagene TRANS-FACTORIAL HepG2 Assay for human Peroxisome Proliferator-activated Receptor-gamma (PPARg) (AID 2283007; active means hit-call score of the fitted dose curve at least 0.9, where 1 is the maximum)
Peroxisome proliferator-activated receptor gamma (Homo sapiens), sequence (P37231 whole entry, looked up, the tested form may be a part): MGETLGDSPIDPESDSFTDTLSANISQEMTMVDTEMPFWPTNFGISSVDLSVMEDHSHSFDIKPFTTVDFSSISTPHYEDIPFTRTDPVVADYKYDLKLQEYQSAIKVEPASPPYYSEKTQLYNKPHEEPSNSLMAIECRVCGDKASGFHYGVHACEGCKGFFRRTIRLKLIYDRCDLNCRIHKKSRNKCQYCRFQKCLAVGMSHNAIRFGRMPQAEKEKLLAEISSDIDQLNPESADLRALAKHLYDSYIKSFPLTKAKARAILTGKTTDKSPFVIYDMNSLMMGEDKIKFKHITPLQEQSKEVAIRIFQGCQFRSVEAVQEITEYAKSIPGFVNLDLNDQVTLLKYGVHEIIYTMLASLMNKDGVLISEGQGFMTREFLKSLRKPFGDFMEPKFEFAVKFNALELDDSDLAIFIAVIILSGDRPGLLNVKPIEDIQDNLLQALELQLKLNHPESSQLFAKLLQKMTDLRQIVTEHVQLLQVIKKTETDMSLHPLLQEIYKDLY
How it was run: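 Gain-of-signal endpoint relative to DMSO, derived from reporter mRNA levels quantified by RT-PCR and capillary electrophoresis. Cells were HepG2 transiently expressing a chimeric NR-Gal4 construct with GAL4-UAS reporters, exposed to chemicals for 24 h.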

[14] = target: Nuclear receptor subfamily 1 group I member 2 (Homo sapiens) (UniProt O75469); test: ATG_PXR_TRANS: Attagene TRANS-FACTORIAL HepG2 Assay for human Pregnane X Receptor (PXR) (AID 2283008; active means hit-call score of the fitted dose curve at least 0.9, where 1 is the maximum)
Nuclear receptor subfamily 1 group I member 2 (Homo sapiens), sequence (O75469 whole entry, looked up, the tested form may be a part): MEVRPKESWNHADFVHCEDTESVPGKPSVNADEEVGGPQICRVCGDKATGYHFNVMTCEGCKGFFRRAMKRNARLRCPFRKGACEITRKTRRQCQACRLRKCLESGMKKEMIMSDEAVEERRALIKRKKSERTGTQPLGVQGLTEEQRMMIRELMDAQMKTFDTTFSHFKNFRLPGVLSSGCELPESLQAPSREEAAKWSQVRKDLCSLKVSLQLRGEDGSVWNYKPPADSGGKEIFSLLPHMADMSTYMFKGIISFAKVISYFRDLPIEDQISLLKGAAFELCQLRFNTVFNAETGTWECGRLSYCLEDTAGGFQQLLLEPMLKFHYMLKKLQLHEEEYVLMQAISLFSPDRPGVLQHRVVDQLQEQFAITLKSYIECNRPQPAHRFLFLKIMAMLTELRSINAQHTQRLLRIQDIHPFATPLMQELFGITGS
How it was run: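 Measures mRNA induction of a GAL4-UAS-driven reporter in human HepG2 cells transiently expressing PXR fused to Gal4, following 24 h treatment. DMSO served as negative control and baseline.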

[15] = ATG_Oct_MLP_CIS: Attagene CIS-FACTORIAL HepG2 Assay for human Octamer-Binding Transcription Factor (Oct) (AID 2282993); conditions: HepG2 Attagene cis-factorial Oct reporter, mRNA; actives raise or lower the signal
How it was run: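 After 24 h compound exposure, transfected HepG2 cells were lysed for total RNA; reporter-specific cDNA was PCR-amplified, fluorescently labelled and sized by capillary electrophoresis. Bidirectional curve fitting used DMSO as baseline.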

[16] = target: human Peroxisome Proliferator-activated Receptor delta (PPARd), PPARD (gene 5467) (UniProt Q03181); test: ATG_PPARd_TRANS: Attagene TRANS-FACTORIAL HepG2 Assay for human Peroxisome Proliferator-activated Receptor delta (PPARd) (AID 2283002; active means hit-call score of the fitted dose curve at least 0.9, where 1 is the maximum)
human Peroxisome Proliferator-activated Receptor delta (PPARd), PPARD (gene 5467), sequence (Q03181 whole entry, looked up, the tested form may be a part): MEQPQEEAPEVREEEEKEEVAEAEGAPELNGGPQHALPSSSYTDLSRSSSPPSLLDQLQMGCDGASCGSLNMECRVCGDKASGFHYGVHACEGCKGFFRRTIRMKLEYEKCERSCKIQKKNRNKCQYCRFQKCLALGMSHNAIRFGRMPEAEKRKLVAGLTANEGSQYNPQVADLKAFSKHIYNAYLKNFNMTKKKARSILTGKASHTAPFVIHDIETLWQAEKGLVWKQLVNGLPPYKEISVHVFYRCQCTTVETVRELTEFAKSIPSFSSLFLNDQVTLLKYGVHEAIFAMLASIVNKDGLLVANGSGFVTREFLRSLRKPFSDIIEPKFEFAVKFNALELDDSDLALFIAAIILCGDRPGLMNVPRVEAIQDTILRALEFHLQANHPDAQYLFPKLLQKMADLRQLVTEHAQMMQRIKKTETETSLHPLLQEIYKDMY
How it was run: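 HepG2 cells transiently transfected with multiplexed GAL4-UAS reporter units and exogenous chimeric NR-Gal4 proteins; 24 h compound exposure. Reporter mRNA measured by RT-PCR, 6-FAM labelling, HpaI digestion and capillary electrophoresis; gain of signal versus DMSO.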

[17] = target: human RAR-related Orphan Receptor beta (RORb), RORB (gene 6096) (UniProt Q92753); test: ATG_RORb_TRANS: Attagene TRANS-FACTORIAL HepG2 Assay for human RAR-related Orphan Receptor beta (RORb) (AID 2283010; active means hit-call score of the fitted dose curve at least 0.9, where 1 is the maximum)
human RAR-related Orphan Receptor beta (RORb), RORB (gene 6096), sequence (Q92753 whole entry, looked up, the tested form may be a part): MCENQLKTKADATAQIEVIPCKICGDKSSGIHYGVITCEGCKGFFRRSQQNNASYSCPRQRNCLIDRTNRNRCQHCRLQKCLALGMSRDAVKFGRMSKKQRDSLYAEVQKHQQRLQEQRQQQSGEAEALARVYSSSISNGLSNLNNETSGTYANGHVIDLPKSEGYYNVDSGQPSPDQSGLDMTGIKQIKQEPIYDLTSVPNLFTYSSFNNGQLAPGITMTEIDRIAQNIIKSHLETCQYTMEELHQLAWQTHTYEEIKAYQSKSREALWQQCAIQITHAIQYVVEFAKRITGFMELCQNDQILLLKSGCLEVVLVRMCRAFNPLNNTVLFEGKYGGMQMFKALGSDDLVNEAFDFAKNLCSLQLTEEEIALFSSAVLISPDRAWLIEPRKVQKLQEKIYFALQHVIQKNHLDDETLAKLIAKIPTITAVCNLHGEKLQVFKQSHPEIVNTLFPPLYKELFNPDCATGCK
How it was run: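 HepG2 cells were transiently transfected with multiplexed GAL4-UAS reporter units expressing chimeric nuclear receptor–GAL4 proteins, then dosed for 24 h. Reporter mRNA was quantified by RT-PCR with fluorescent labelling and capillary electrophoresis; gain of signal was fitted relative to DMSO.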

[18] = target: human Retinoic Acid Receptor beta (RARb), RARB (gene 5915) (UniProt P10826); test: ATG_RARb_TRANS: Attagene TRANS-FACTORIAL HepG2 Assay for human Retinoic Acid Receptor beta (AID 2283004; active means hit-call score of the fitted dose curve at least 0.9, where 1 is the maximum)
human Retinoic Acid Receptor beta (RARb), RARB (gene 5915), sequence (P10826 whole entry, looked up, the tested form may be a part): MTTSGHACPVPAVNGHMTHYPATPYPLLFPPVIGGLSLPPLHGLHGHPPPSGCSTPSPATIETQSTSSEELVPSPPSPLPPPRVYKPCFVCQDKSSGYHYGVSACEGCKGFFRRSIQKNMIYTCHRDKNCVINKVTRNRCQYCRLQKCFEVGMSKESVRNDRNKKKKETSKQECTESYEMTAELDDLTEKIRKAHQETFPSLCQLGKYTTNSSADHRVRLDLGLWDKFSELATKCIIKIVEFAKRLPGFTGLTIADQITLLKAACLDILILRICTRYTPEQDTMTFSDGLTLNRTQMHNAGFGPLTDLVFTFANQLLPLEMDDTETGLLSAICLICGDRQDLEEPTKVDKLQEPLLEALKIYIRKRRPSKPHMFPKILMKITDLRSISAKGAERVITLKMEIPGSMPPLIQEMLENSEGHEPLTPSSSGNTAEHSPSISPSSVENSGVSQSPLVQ
How it was run: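 HepG2 cells transiently transfected with multiplexed GAL4-UAS reporter units expressing chimeric NR–Gal4 fusions; 24 h compound exposure. Reporter mRNA quantified by RT-PCR, 6-FAM labelling, HpaI digestion and capillary electrophoresis; gain-of-signal fitted against DMSO baseline.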

Measured: AC50

Nc1cc([N+](=O)[O-])ccc1Cl
active: [4] 62.5 µM | [13] 49.8 µM
not listed: [15] | [16] | [17] | [18]
inactive: all other assays above

COc1cc(C(C)(C)C)c(O)c(C(C)(C)C)c1
inactive: [1] | [2] | [3] | [4] | [15] | [16] | [13] | [14]

CNC(=O)Oc1ccc2c(c1)[C@]1(C)CCN(C)[C@@H]1N2C
inactive: [1] | [2] | [3] | [5] | [16]
active: [4] 100 µM

CC(=O)OCCOC(C)=O
inactive: [1] | [2] | [3] | [4] | [15] | [5] | [17]

CC[C@]12CCCN3CCc4c(n(c5ccccc45)[C@@](O)(C(=O)OC)C1)[C@@H]32
active: [3] 170 µM | [5] 164 µM
inactive: [1] | [2] | [4]

OC1C(O)C(O)C(O)C(O)C1O (stereo not drawn)
inactive: [1] | [2] | [3] | [4] | [15] | [10] | [16] | [13] | [14]

O=S(=O)(O)NC1CCCCC1
inactive: [1] | [2] | [3] | [4] | [15] | [10] | [18] | [13] | [14]
